Several values for one entry are separate records, joined by “and”; a condition that tells them apart may be missing. Equal entries are not always repeated. Results filed as inconclusive are left out. A call without a number means that no potency is given here. More than one record can exist for a structure, and the calls need not agree. Activity calls are given as the source filed them. Calls come from the whole dose curve; as a rule, active = well fitted curve in the direction sought with a large enough effect; inconclusive = small, poorly fitted or top-dose-only effect, or another doubt; inactive = no such curve, though single readings can be large; an effect the other way counts as inactive or inconclusive.
Legend:
[1] = biological target: Glutathione peroxidase 1 (Homo sapiens) (UniProt P07203); test: Primary qHTS Assay for Inhibitors of Recombinant Selenoprotein Glutathione Peroxidase 1 (GPX1) (AID 1845191); note: nearly all actives have a fitted effect of over 65% in size
Glutathione peroxidase 1 (Homo sapiens), sequence (P07203 whole entry, looked up): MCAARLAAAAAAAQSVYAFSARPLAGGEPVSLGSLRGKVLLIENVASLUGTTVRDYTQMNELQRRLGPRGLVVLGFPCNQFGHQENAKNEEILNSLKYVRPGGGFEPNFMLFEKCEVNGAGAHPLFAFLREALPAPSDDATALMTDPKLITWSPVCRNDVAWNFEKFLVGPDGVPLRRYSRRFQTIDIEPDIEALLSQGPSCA
In short: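 GR-coupled readout: NADPH consumption tracked by fluorescence, ex 340/em 450 nm, at t=0 and after 15 min at RT. Final mix 10 nM GPX1, 1 mM GSH, 0.5 mM CHP, 0.5 mM NADPH, 100 nM GR, 0.01% BSA, following 30 min enzyme–compound preincubation.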

[2] = biological target: Phospholipid hydroperoxide glutathione peroxidase GPX4 (Homo sapiens) (UniProt P36969); test: Primary qHTS Assay for Inhibitors of Recombinant Selenoprotein Glutathione Peroxidase 4 (GPX4) (AID 1845192); note: nearly all actives have a fitted effect of over 65% in size; note: potency is the fitted concentration of half-maximal effect
Phospholipid hydroperoxide glutathione peroxidase GPX4 (Homo sapiens), sequence (P36969 whole entry, looked up): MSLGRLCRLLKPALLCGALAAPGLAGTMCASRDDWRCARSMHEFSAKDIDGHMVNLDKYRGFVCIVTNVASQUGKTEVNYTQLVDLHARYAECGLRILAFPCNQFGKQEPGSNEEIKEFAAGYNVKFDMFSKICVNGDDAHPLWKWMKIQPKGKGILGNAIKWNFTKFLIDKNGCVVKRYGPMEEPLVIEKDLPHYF
In short: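 Steps: GPX4 plus compound, 30 min RT; add GR/GSH/NADPH master mix; start with cumene hydroperoxide; read 340/450 nm fluorescence at 0 and 15 min. Finals were 200 nM GPX4, 1 mM GSH, 0.5 mM CHP, 0.5 mM NADPH, 100 nM GR.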

[3] = biological target: Luciferin 4-monooxygenase (Photinus pyralis) (UniProt P08659); test: Primary firefly luciferase (FLuc) qHTS assay for identification of artifact compounds. (AID 1845220); note: nearly all actives have a fitted effect of over 60% in size
In short: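 D-luciferin and ATP (10 uM each, final) in Tris acetate buffer pH 7.6 were incubated with compounds for 15 min at room temperature. The reaction was started with 10 nM Photinus pyralis luciferase and luminescence read after 5 min. Percent inhibition was fitted to a 4-parameter Hill equation.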

[4] = Primary fluorescence-based thiol-reactive (MSTI) qHTS assay for identification of artifact compounds. (AID 1845221); note: nearly all actives have a fitted effect of over 65% in size; note: potency is the fitted concentration of half-maximal effect
In short: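 One-hour, room-temperature, dark incubation of compound with 4 uM MSTI in PBS (pH 7.4, 2% DMSO) precedes a fluorescence read at 525 nm excitation, 598 nm emission; Hill-equation fitting yields concentration-response values.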

| SMILES | Potency [1] | Potency [2] | Potency [3] | Potency [4] |
| --- | --- | --- | --- | --- |
| CCCCC(C)(C)[C@H](O)C=C[C@H]1[C@H](O)CC(=O)[C@H]1CC=CCCCC(=O)O | inactive | inactive |  |  |
| O=C1NC(=O)C(c2cnc3ccccn23)=C1c1cn2c3c(cccc13)CN(C(=O)N1CCOCC1)CC2 | inactive | inactive | inactive |  |
| CNC(=O)c1cc(COc2nnc(Nc3ccc(Cl)cc3)c3ccoc23)ccn1 | inactive | inactive |  |  |
| O=C(Nc1cccc(Cl)c1)Nc1ncc(CCNc2ncnc3ccsc23)s1 | inactive | inactive |  |  |
| COc1cc2c(cc1OC)CC(=O)N(CCCN(C)C[C@H]1Cc3cc(OC)c(OC)cc31)CC2 | inactive | inactive |  |  |
| CCC(c1ccc(O)cc1)C(CC)c1ccc(O)cc1 (configuration not stated) | inactive | inactive |  |  |
| COc1c(C)cnc(Cn2cnc3c(Cl)nc(N)nc32)c1C | inactive | inactive |  |  |
| C[C@@H]1CCO[C@H]2Cn3cc(C(=O)NCc4ccc(F)cc4F)c(=O)c(O)c3C(=O)N12 | inactive | inactive | inactive |  |
| O=C(c1ccc(C(=O)N2CCC(N3CCCC3)CC2)c(Nc2ccccc2)c1)N1CCC(N2CCCC2)CC1 | inactive | inactive | inactive |  |
| COC(=O)[C@H](c1ccccc1Cl)N1CCc2sccc2C1 | inactive | inactive |  |  |
| CN1CCN(c2cccc(Nc3nc4c(-c5ccc(S(C)(=O)=O)cc5)cccn4n3)c2)CC1 | inactive | inactive | inactive |  |
| COc1ccc(Cn2ccc3ccc(C(=O)NO)cc32)cc1 | inactive | inactive | inactive |  |
| CC[C@H](CC#N)OC(=O)N[C@@H](C)c1cccc(NC(=O)Nc2ccc(-c3cnco3)c(OC)c2)c1 | inactive | inactive | inactive | inactive |
| CS(=O)(=O)c1ccc(C2=C(c3ccccc3)C(=O)OC2)cc1 | inactive | inactive | inactive | inactive |
| CC(C)(C)c1nc(-c2cccc(NS(=O)(=O)c3c(F)cccc3F)c2F)c(-c2ccnc(N)n2)s1 | inactive | inactive and 12.8 µM (active) and 11.2 µM (active) | inactive | inactive |
| C=CC(=O)Nc1cccc(Sc2nc(Nc3ccc(N4CCN(C)CC4)cc3)ncc2Cl)c1 | inactive | inactive | inactive | 3.36 µM (active) |
| N#Cc1ccc(Oc2ccc3c(c2)COB3O)cc1 | inactive | inactive | inactive | inactive |

| SMILES | Potency [1] | Potency [2] | Potency [3] | Potency [4] |
| --- | --- | --- | --- | --- |
| Cc1ccccc1C(=O)c1ccc(Nc2ccc(Br)cc2N)cc1Cl | inactive | inactive | inactive | inactive |
| CN(C)CCOc1cc(-c2cn[nH]c2)ccc1NC(=O)C1COc2ccccc2O1 (configuration not stated) | inactive | inactive | inactive | inactive |
| Cc1cnc(-c2cc(N3CCN(C(=O)CCS(C)(=O)=O)CC3)ncc2Cl)c(C)c1 | inactive | inactive | inactive | inactive |
| COc1ccc(-c2cc3nccn3c(Nc3ncccc3C(N)=O)n2)cc1OC | inactive | inactive | inactive | inactive |
| CNc1nc(Nc2ccc(C(=O)N3CCOCC3)cc2OC)ncc1Cl | inactive | inactive | inactive | inactive |
| Cc1nc2c([nH]1)CCN(C(=O)c1ccc(NC(=O)c3ccccc3-c3ccccc3)cc1)c1ccccc1-2 | inactive | inactive | inactive | inactive |
| N#CC1(c2cccc(C(=O)Nc3cc(Oc4ccc5nc(NC(=O)C6CC6)sc5n4)ccc3F)c2Cl)CC1 | inactive | inactive | inactive | inactive |
| O=C(O)CCNc1cc(N2CCc3ccccc3CC2)nc(-c2ccccn2)n1 | inactive | inactive | inactive | inactive |
| CN(C)c1nc(Cc2ccc(NC(=O)c3ccc(C(F)(F)F)cc3)cc2)nc(N(C)C)c1CC(=O)O | inactive | inactive | inactive | inactive |
| CCN(CCO)CCCOc1ccc2c(Nc3cc(CC(=O)Nc4cccc(F)c4)[nH]n3)ncnc2c1 | inactive | inactive | inactive | inactive |
| Cc1ccccc1C(C(=O)NC1CCCCC1)N(C(=O)CNc1ccc(C#N)cc1)c1cccc(F)c1 (configuration not stated) | inactive | inactive | inactive | inactive |
| O=C1C(c2c(O)[nH]c3ccccc23)=Nc2ccccc21 | inactive | inactive | inactive | 0.184 µM (active) |
| O=C(Nc1cccc(C(F)(F)F)c1)Nc1cc(S(=O)(=O)NC2CC2)ccc1-c1ccsc1 | inactive | inactive | inactive | inactive |
| CCn1c(-c2nonc2N)nc2cncc(CNC3CCNCC3)c21 | inactive | inactive | inactive | inactive |
| Cc1cnc(Nc2cccc(CN3CCOCC3)c2)nc1Nc1cccc(S(=O)(=O)NC(C)(C)C)c1 | inactive | inactive | inactive | inactive |
| CCN1CCN(c2ccc(Nc3cc(N(C)C(=O)Nc4c(Cl)c(OC)cc(OC)c4Cl)ncn3)cc2)CC1 | inactive | inactive | inactive |  |

— PubChem BioAssay (NCATS)
